Several values for one entry are separate records, joined by “and”; a condition that tells them apart may be missing. Identical values can stand only once. Inconclusive results are not listed. Activity calls are given as the source filed them. Unless noted, calls follow the shape of the dose curve; as a rule, active = well fitted curve in the direction sought with a large enough effect; inconclusive = small, poorly fitted or top-dose-only effect, or another doubt; inactive = no such curve, though single readings can be large; an effect the other way counts as inactive or inconclusive.
Legend:
[1] = target: Calcium and integrin-binding protein 1 (Homo sapiens) (UniProt Q99828); experiment: Primary qHTS for Identification of Calcium Integrin Binding Protein 1 (CIB1) Competitor (AID 1508620);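 also: GST tagged CIB1 binding a fluorescein labelled alphaIIb integrin peptide tracer; top concentration of the series differs between compounds; % is scaled to controls: 0 for no effect and ±100 for the full control effect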
Calcium and integrin-binding protein 1 (Homo sapiens), sequence (Q99828 whole entry, looked up): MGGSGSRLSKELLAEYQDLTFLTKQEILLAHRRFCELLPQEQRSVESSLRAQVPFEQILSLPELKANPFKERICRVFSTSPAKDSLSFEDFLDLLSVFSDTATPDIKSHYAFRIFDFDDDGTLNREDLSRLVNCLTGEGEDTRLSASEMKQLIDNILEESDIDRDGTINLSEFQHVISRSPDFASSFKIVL
Procedure, shortened: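 CIB1-GST (1 uM final) and compound incubated 15 min at room temperature before adding FITC-alphaIIb peptide tracer (100 nM final). Competition for binding read by fluorescence polarization (ex 480, em 540) after another 15 min at room temperature.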

[2] = target: Cytochrome P450 2D6 (Homo sapiens) (UniProt P10635); experiment: Cytochrome P450 family 2 subfamily D member 6 (CYP2D6) small molecule antagonists: luciferase biochemical (cell-free) qHTS assay (AID 1645840; active = well fitted curve in the direction sought with a large enough effect in the repeat runs; an effect the other way counts as inactive or inconclusive; also: nearly all actives have a fitted effect of over 55% in size; also: potency is read from the fitted curve at half-maximal effect; as to activity change, negative = inhibition: % is scaled to controls: 0 for no effect and ±100 for the full control effect)
Cytochrome P450 2D6 (Homo sapiens), sequence (P10635 whole entry, looked up): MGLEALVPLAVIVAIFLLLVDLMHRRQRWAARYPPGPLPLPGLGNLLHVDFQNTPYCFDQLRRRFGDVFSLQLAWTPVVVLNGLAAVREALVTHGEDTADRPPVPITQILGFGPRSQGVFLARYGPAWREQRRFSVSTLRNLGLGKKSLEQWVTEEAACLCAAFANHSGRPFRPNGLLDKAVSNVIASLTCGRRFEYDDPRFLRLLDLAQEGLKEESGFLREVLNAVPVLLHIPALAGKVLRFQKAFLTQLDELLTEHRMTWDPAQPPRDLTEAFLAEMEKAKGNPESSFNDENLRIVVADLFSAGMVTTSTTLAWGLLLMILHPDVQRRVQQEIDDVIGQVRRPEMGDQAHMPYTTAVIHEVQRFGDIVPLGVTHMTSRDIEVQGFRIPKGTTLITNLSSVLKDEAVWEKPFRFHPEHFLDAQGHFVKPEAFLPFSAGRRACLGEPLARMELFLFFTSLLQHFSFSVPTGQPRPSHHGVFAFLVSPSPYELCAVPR
Procedure, shortened: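 P450-Glo CYP2D6 system: proluciferin substrate converted by enzyme to luciferin, read by luminescence proportional to activity. Enzyme-substrate mix with compound 10 min at room temperature, then NADPH regeneration 1 h before detection reagent.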

[3] = target: Cytochrome P450 2C9 (Homo sapiens) (UniProt P11712); experiment: Cytochrome P450 family 2 subfamily C member 9 (CYP2C9) small molecule antagonists: luciferase biochemical (cell-free) qHTS assay (AID 1645842; active = well fitted curve in the direction sought with a large enough effect in the repeat runs; an effect the other way counts as inactive or inconclusive; also: nearly all actives have a fitted effect of over 55% in size; also: potency is read from the fitted curve at half-maximal effect; as to activity change, negative = inhibition: % is scaled to controls: 0 for no effect and ±100 for the full control effect)
Cytochrome P450 2C9 (Homo sapiens), sequence (P11712 whole entry, looked up): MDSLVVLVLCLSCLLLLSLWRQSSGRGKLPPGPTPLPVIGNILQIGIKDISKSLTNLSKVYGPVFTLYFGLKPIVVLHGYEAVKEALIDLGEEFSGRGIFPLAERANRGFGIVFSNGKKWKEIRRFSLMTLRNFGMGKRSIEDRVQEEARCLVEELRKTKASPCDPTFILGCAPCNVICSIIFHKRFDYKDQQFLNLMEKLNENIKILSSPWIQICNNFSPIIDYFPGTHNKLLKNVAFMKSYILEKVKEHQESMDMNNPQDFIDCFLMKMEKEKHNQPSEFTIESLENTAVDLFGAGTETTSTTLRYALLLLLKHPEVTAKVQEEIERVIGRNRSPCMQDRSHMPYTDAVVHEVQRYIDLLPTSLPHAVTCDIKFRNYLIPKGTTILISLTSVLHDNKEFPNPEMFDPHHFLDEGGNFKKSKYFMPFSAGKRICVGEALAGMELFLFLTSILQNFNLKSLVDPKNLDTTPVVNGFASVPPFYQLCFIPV
Procedure, shortened: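 P450-Glo CYP2C9 system: proluciferin substrate with enzyme in mix containing 0.4% BSA, 10 min at room temperature, then NADPH regeneration solution added and incubated 1 h at 37C. Detection reagent stopped reaction; luminescence read after 20 min as RLU.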

[4] = Primary qHTS for inhibitors of nuclear receptor binding SET domain protein 2 (NSD2) in an isogenic RCH-ACV NSD2 p.E1099K mutant (9B) (AID 1645876); also: nearly all actives have a fitted effect of over 70% in size; also: potency is read from the fitted curve at half-maximal effect
[5] = Primary qHTS for inhibitors of nuclear receptor binding SET domain protein 2 (NSD2) in an RCH-ACV wild type WT cells (2C) (AID 1645877); also: nearly all actives have a fitted effect of over 70% in size; also: potency is read from the fitted curve at half-maximal effect
[6] = target: Catechol O-methyltransferase (Homo sapiens) (UniProt P21964); experiment: Confirmatory Screen for Target Class Profiling of Small Molecule Inhibitors of Methyltransferases (AID 1745852; calls by dose curve; also: potency is read from the fitted curve at half-maximal effect; as to activity change, negative = inhibition: % is scaled to controls: 0 for no effect and ±100 for the full control effect); conditions: MTase-Glo luminescence, SAH detection, recombinant enzyme; measured here: COMT max response; stronger effect = lower value
Catechol O-methyltransferase (Homo sapiens), sequence (P21964 whole entry, looked up): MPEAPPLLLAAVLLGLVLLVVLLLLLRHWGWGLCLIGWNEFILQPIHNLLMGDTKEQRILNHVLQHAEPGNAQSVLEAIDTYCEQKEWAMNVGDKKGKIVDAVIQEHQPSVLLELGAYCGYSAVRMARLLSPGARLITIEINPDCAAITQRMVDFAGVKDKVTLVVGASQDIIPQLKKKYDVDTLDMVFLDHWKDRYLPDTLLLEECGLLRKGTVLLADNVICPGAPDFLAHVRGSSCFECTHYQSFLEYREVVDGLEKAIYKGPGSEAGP

[7] = target: Guanidinoacetate N-methyltransferase (Homo sapiens) (UniProt Q14353); experiment: as above; conditions: activity change, negative = inhibition: at 57.3 µM (top of the series) unless noted
[8] = target: Nicotinamide N-methyltransferase (Homo sapiens) (UniProt P40261); experiment: as above; conditions: MTase-Glo luminescence, SAH detection, recombinant enzyme; measured here: NNMT max response; stronger effect = lower value
Nicotinamide N-methyltransferase (Homo sapiens), sequence (P40261 whole entry, looked up): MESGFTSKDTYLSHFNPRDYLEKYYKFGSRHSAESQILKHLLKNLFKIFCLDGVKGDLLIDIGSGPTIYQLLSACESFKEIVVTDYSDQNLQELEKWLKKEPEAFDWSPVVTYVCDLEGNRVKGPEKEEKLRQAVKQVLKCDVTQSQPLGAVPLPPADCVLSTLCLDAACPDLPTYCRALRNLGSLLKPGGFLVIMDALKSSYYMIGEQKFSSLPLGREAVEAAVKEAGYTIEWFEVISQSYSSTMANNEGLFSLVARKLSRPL

[9] = target: Phenylethanolamine N-methyltransferase (Homo sapiens) (UniProt P11086); experiment: as above; conditions: MTase-Glo luminescence, SAH detection, recombinant enzyme; measured here: PNMT max response; stronger effect = lower value
Phenylethanolamine N-methyltransferase (Homo sapiens), sequence (P11086 whole entry, looked up): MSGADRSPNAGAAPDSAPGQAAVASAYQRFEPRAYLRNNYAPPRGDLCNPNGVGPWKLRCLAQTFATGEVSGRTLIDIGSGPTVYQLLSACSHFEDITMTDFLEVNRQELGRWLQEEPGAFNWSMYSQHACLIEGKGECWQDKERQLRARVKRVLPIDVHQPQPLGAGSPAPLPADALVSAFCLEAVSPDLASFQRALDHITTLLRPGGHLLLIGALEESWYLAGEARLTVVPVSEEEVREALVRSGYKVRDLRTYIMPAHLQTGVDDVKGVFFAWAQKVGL

Row | Compound | Potency [1] | Potency [2] | Potency [3] | Potency [4] | Potency [5] | activity [6] | activity change, negative = inhibition [7] | activity [8] | activity [9] | Potency [7]
1 | Cc1cc(C(=O)Nc2cccc(C(=O)Nc3cccc(C(F)(F)F)c3)c2)on1 | inactive | inactive | 3.79 µM (active) | inactive | inactive | – | – | – | – | –
2 | CCNC(=O)Nc1ncc(-c2cc(-c3c(C)cc(OC)cc3C)nc(-c3cnccn3)n2)s1 | inactive | 8.49 µM (active) | 3.79 µM (active) | inactive | inactive | – | – | – | – | –
3 | COc1cc(O)c([C@@H](CC(=O)N2CC(C)CC(C)C2)c2ccc3c(c2)OCO3)c(OC)c1 (stereo not given in full) | inactive | 19 µM (active) | 1.34 µM (active) | – | inactive | – | – | – | – | –
4 | Cc1cnc(NC(=O)Nc2cc(Br)c(C)cc2OCC2CNCCO2)cn1 (stereo not given) | inactive | 12 µM (active) | – | 0.649 µM (active) | 0.578 µM (active) | – | – | – | – | –
5 | COc1cc2nc(N3CCCC3)nc(NCCCCCN3CCCC3)c2cc1OC | inactive | 4.77 µM (active) | inactive | 4.59 µM (active) | 5.15 µM (active) | -4.52% | 0.888% | -30.1% | -0.684% | –
6 | Cc1c[nH]c2nccc(Oc3c(F)cc(Nc4cc(Cl)nc(N)n4)cc3F)c12 | inactive | 6.74 µM (active) | 15.1 µM (active) | 0.728 µM (active) | 0.731 µM (active) | -14.6% | 0% | -27.7% | -3.98% | –
7 | O=C(c1ccccc1)c1ccc2nc(NC(=O)c3csc(C4CCN(c5ncnc6ccsc56)CC4)n3)[nH]c2c1 | inactive | inactive | 9.52 µM (active) | 3.25 µM (active) | 4.59 µM (active) | -7.12% | 0.0948% | -42% | -13.7% | –
8 | COc1cc(N)c(Cl)cc1C(=O)NC[C@@H]1CCN2CCC[C@@H]12 | inactive | 10.7 µM (active) | – | inactive | – | – | – | – | – | –
9 | CN(C)CCn1cc(S(=O)(=O)c2cccc(F)c2)c2cccnc21 | inactive | 21.3 µM (active) | inactive | – | inactive | – | – | – | – | –
10 | CCCC(=O)C1CCN(c2ncnc3c2CN(C(=O)c2ccc(-c4ccccc4)cc2)CC3)CC1 | inactive | 21.3 µM (active) | 3.01 µM (active) | – | 20.5 µM (active) | – | – | – | – | –
11 | CC(C)(C)OC(=O)N1CCC(OCc2nc(-c3ccncc3)no2)CC1 | inactive | inactive | – | inactive | inactive | – | – | – | – | –
12 | O=C(CN1C(=O)C2(CCCC2)NCC1c1cc(F)cc(F)c1)Nc1ccc2c(c1)CC1(C2)C(=O)Nc2ncccc21 (stereo not given) | inactive | inactive | – | inactive | inactive | – | – | – | – | –
13 | Cc1ccc(S(=O)(=O)Cc2nc(-c3ccc(C(=O)NCc4cccnc4)cc3)oc2C)cc1 | inactive | inactive | – | 0.0132 µM (active) | 0.0186 µM (active) | – | – | – | – | –
14 | Cn1ncnc1COc1nn2c(-c3cc(F)ccc3F)nnc2cc1C(C)(C)C | inactive | inactive | 9.52 µM (active) | – | 1.03 µM (active) | – | – | – | – | –
15 | NC(=O)c1cnc(NCCc2ccc(O)c(Cl)c2)nc1NCc1ccccc1 | inactive | 15.1 µM (active) | 6.74 µM (active) | 1.29 µM (active) | 1.15 µM (active) | -29% | – | -78.6% | -25.9% | 27.1 µM (active)
16 | CN(c1ccccc1CNc1nc(Nc2ccc3c(c2)CC(=O)N3)ncc1C(F)(F)F)S(C)(=O)=O | inactive | 23.9 µM (active) | 1.51 µM (active) | 1.29 µM (active) | 1.03 µM (active) | -5.57% | -2.47% | -47.3% | -5.42% | –
17 | CC(C)c1cccc2c(-c3ccccc3)cc(-c3ccc(-c4ccc(C(=O)O)cc4)[nH]3)nc12 | inactive | inactive | 7.56 µM (active) | – | – | -3.32% | -5% | -16.3% | -5.01% | –
18 | CN(C)c1nc(NC2CCC(NCCc3ccc(Br)cc3OC(F)(F)F)CC2)nc2ccccc12 (stereo not given) | inactive | 2.68 µM (active) | 7.56 µM (active) | 3.65 µM (active) | 2.58 µM (active) | -10.3% | -2.23% | -85% | -42.3% | –
19 | CC(Cc1cc2c(c(C(N)=O)c1)N(CCCO)CC2)NCCOc1ccccc1OCC(F)(F)F (stereo not given) | inactive | 7.56 µM (active) | inactive | – | inactive | – | – | – | – | –
20 | COc1cc2nc(N3CCC(N4CCCCC4)CC3)nc(NC3CCCCCC3)c2cc1OC | inactive | 7.56 µM (active) | inactive | 2.3 µM (active) | 2.3 µM (active) | -39.3% | – | -54.7% | -35.6% | 42.9 µM (active)
21 | C=CC(=O)Nc1cccc(Nc2nc(Nc3ccc(N4CCN(C(C)=O)CC4)cc3OC)ncc2C(F)(F)F)c1 | inactive | inactive | – | 3.65 µM (active) and 4.17 µM (active) | – | – | – | – | – | –
22 | CC(C)(C(=O)NCC(F)(F)C(F)(F)F)C(=O)NC1C(=O)Nc2ccccc2-c2ccccc21 (stereo not given) | inactive | 10.7 µM (active) | 9.52 µM (active) | – | 14.5 µM (active) | – | – | – | – | –
23 | O=C(Nc1ccc(-c2ccncc2)cc1)N[C@H](CO)c1ccccc1 | inactive | 10.7 µM (active) | 10.7 µM (active) | – | 23 µM (active) | – | – | – | – | –

From PubChem BioAssay (NCATS)
